Test results taken from the supplement of paper PMC3334620.
Over roughly 33,000 sequences, “E-score (-0.5 to 0.5)” has its median near -0.01; the highest 2% begin near 0.26. The sample as a whole holds a higher share of the highest values than the screen did.

target: Ste12 (UniProt P13574); test: PBM E-score (8-mer binding enrichment) (E-score (-0.5 to 0.5)); higher = stronger / more preferred TF binding; conditions: protein concentration: 200 nM; construct: GST-DNA-binding domain
Procedure: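 Universal 'all 10-mer' protein binding microarrays (Agilent AMADID 015681) probed with GST-tagged S. cerevisiae TFs (full-length or DBD) made by in vitro transcription/translation (PURExpress), about 100-200 nM. Bound TF was detected with fluorescent anti-GST. Each ungapped 8-mer (which stands for itself and its reverse complement) is scored by the PBM enrichment score (E-score), a modified Wilcoxon-Mann-Whitney statistic from -0.5 to +0.5, computed with the Universal PBM Analysis Suite. Scale: above 0.35 generally sequence-specific binding.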

UniProt P13574, sequence (P13574 whole entry, the tested form may be a part): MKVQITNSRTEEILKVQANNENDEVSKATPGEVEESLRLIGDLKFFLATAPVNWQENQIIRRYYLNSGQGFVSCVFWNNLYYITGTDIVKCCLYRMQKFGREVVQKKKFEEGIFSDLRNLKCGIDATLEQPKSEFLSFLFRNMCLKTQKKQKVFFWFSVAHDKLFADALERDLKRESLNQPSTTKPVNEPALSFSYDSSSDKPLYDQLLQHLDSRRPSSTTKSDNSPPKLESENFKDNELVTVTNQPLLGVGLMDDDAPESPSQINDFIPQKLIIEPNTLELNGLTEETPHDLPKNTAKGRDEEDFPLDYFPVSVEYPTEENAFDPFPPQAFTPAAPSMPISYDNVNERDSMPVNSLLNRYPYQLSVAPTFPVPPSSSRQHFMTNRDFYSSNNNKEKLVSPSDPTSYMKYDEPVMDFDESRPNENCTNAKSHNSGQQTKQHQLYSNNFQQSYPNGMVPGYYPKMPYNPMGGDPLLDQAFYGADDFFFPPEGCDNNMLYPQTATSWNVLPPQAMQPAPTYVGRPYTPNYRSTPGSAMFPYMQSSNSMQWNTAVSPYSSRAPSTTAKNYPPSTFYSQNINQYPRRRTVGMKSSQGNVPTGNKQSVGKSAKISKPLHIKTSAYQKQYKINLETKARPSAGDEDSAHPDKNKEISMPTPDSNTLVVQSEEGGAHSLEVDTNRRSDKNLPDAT

Row | Sequence | PBM E-score
1 | ACACCATG | -0.108
2 | ATTAATCA | 0.145
3 | CCTTTTAA | 0.0649
4 | AACTTTTA | 0.228
5 | CTTTTACC | 0.0888
6 | GCCCACAC | 0.0974
7 | CACTGAAA | 0.322
8 | CATAAGGC | -0.0753
9 | ACATCTCA | -0.0976
10 | AACTGTAA | 0.328
11 | GGAAAATA | 0.255
12 | GAGCGAGC | -0.00859
13 | CCCCTCCA | 0.246
14 | CTATAAAA | 0.235
15 | AGTAAAAA | 0.214
16 | AAACGTGT | 0.123
17 | CTACCACC | -0.102
18 | ACATACAC | 0.0702
19 | AGACTACC | -0.179
20 | CTTTATTA | 0.112
21 | ACCGATGC | -0.0639
22 | ACTTTGAT | 0.11
23 | CAGGCAAA | 0.0381
24 | CTGAGAAC | 0.0658
25 | AGACAGCT | -0.111

Row | Sequence | PBM E-score
26 | ATTCCACC | 0.113
27 | ATGTTTTG | 0.335
28 | GTTTAATA | 0.179
29 | GAGAGTAA | 0.142
30 | GTCCGAAA | 0.211
31 | AAGTACGT | -0.0519
32 | CGTTAAAA | -0.00084
33 | CAACTTGA | 0.0746
34 | GGTTCTCA | 0.0128
35 | GATACAAA | 0.134
36 | AAGTCGGC | -0.16
37 | GCTTGTGA | -0.0847
38 | TACGTCGA | 0.0119
39 | GCGCGCGC | 0.353
40 | AAACACCG | 0.318
41 | GAACAACC | 0.00021
42 | CTCAAACC | 0.0438
43 | ATTGTGTG | -0.0472
44 | AGCGGGGA | 0.111
45 | ACCATACG | -0.0611
46 | ATCAATTA | 0.289
47 | CTGATCAG | -0.0327
48 | AACGTCAG | -0.155
49 | AAAACGGC | 0.225
50 | GAAATTGA | 0.12

Row | Sequence | PBM E-score
51 | CACTTCGC | 0.0953
52 | CATTGTGG | 0.0722
53 | AAAAAGAT | 0.271
54 | AAAATTGT | 0.225
55 | AAAACGGT | 0.152
56 | ATCCAAGA | 0.136
57 | AATATGAA | 0.269
58 | AATGAATC | 0.16
59 | AGATGTGC | -0.154
60 | ACGCCACG | -0.182
61 | CACAGGTA | 0.0125
62 | ATGATAAT | 0.13
63 | CGAAATAA | 0.131
64 | CGGCCCGA | 0.078
65 | CGAAACAC | 0.348
66 | GGATTAAA | 0.274
67 | ATGTCTGG | 0.0356
68 | GCGACCTA | -0.062
69 | GGCCCCAA | -0.177
70 | ATGTTTGA | 0.337
71 | ATTTTCCG | 0.318
72 | GCATGCCC | 0.105
73 | GACTACTC | -0.0788
74 | ACATCCCC | 0.321
75 | CGCGGGGA | 0.333

Row | Sequence | PBM E-score
76 | AAGTAAAC | 0.0949
77 | AATATTAT | 0.24
78 | GATGGAAA | 0.0433
79 | ACTCTGAT | 0.146
80 | TAATAATA | 0.181
81 | GCGCACCC | -0.0102
82 | AAATTAGA | 0.283
83 | GAAATGAA | 0.331
84 | AGTGAAAC | 0.394
85 | AGTAAACA | 0.0888
86 | TGATTAAA | 0.158
87 | TAACGAAA | 0.298
88 | GATAAAAC | 0.327
89 | GACAGCCC | -0.085
90 | CGAATCCG | 0.0624
91 | ACAAAGCA | 0.29
92 | ATGTCTAA | 0.0254
93 | GAAACGCC | 0.288
94 | ACTTGAAT | 0.0108
95 | TAATTAAA | 0.173
96 | CCCCCTCC | -0.121
97 | GGGACACA | 0.17
98 | ACCCGTCC | -0.0354
99 | AAATAGAT | 0.275
100 | ACTTTCAC | 0.139

Row | Sequence | PBM E-score
101 | GTTACAAA | 0.384
102 | GAAACCTC | 0.318
103 | AGGATGAA | 0.128
104 | GCAATCCC | 0.0206
105 | CCCGTAAG | -0.0733
106 | ATGAAACG | 0.484
107 | CAGCTCAC | -0.301
108 | ATATAAAT | 0.279
109 | AAACTGTA | 0.135
110 | TTACCAAA | 0.263
111 | AGCATCTG | -0.159
112 | CAGTTACA | 0.0929
113 | CTCTGAAC | -0.092
114 | TCGAGCGA | -0.0486
115 | CACTGAAC | 0.0627
116 | AATATAAA | 0.306
117 | AAGCCCCG | 0.0304
118 | AACTACTT | -0.00699
119 | CTAAAAAA | 0.278
120 | CACCAAAA | 0.216
121 | ATTTTGTA | 0.16
122 | ATAGGATG | 0.149
123 | ATGCCTCC | -0.0978
124 | CGGGGGAA | 0.0885
125 | CCAGCAAG | -0.148

Row | Sequence | PBM E-score
126 | GGGGCTAA | -0.0575
127 | CCATTGCA | 0.0632
128 | AAAAACAC | 0.233
129 | CGTCACCC | 0.0725
130 | GGATGAAC | -0.196
131 | ACATGAAG | 0.091
132 | GAGTATCC | -0.127
133 | ATTAATTA | 0.237
134 | TATAAACA | 0.114
135 | ATCATAAG | 0.0492
136 | GGTAAACA | 0.28
137 | CTGCGCCC | -0.239
138 | TTATATAA | 0.176
139 | CCTATAGA | 0.00311
140 | GTTTTTAA | 0.261
141 | AACGTTTG | 0.0498
142 | CGCTGAAA | 0.251
143 | CAGAAAAC | 0.133
144 | CGAGCCGA | -0.0584
145 | AGACGCGG | 0.0721
146 | GCTGAAAA | 0.17
147 | GGAATGGA | 0.0113
148 | CACACTTC | 0.00873
149 | CAAAAACG | 0.177
150 | GGCGTGGA | -0.0873

Row | Sequence | PBM E-score
151 | TCTGAAAA | 0.12
152 | CGTTTGAA | 0.265
153 | TTAATAAA | 0.344
154 | AGTGAGCG | -0.176
155 | GAAAGAAA | 0.297
156 | AGATTTAA | 0.0444
157 | GAATCGAA | 0.296
158 | CCATACCC | 0.128
159 | GTAATTTA | 0.223
160 | ATGCCGTA | -0.0947
161 | GCATTTAA | 0.12
162 | CATTTCAG | 0.0948
163 | CTTTGTTA | 0.219
164 | ACTTGAAA | 0.314
165 | CGGGTTAC | 0.0422
166 | TCATCAAA | 0.236
167 | AATTAAAT | 0.156
168 | TAACGCGA | 0.0877
169 | GACGCACC | -0.00732
170 | CATAAACC | 0.0477
171 | CGCCTAGC | -0.0616
172 | ACAAGAAT | 0.137
173 | ATTCAAAC | 0.279
174 | ACTTGGAT | 0.0871
175 | CCATCAAC | -0.144

Row | Sequence | PBM E-score
176 | AAACGAAA | 0.248
177 | AATTTCAA | 0.106
178 | GAGTAAGC | -0.0348
179 | ATCTCAGC | -0.112
180 | AAAAGTTG | 0.127
181 | AAGTTGAC | 0.0703
182 | GCGGAAAA | 0.253
183 | ACTTATTA | 0.264
184 | ACGGGTCT | -0.211
185 | GCCAGCTA | -0.192
186 | CCAAAAAC | 0.216
187 | GAGCGATC | -0.105
188 | AGTATATG | 0.143
189 | GAAAAATA | 0.217
190 | CCAATCCA | -0.0476
191 | ATTTGAGA | 0.126
192 | AAGTAGCA | 0.0754
193 | ACTAATAT | 0.288
194 | CCCGCCCG | 0.233
195 | GCTTTTTA | 0.271
196 | GGCCCGCC | 0.0329
197 | GAGAGAGA | -0.0897
198 | CTGCAAGC | -0.141
199 | GAATAATA | 0.286
200 | AAACCGTT | 0.00687

Row | Sequence | PBM E-score
201 | GCCGACGA | 0.17
202 | CCTTTCAA | -0.0319
203 | GACTAGGA | -0.047
204 | GCCCACCC | 0.344
205 | AAAACAGC | 0.127
206 | GAGAGAAC | -0.0294
207 | AGTAAAAC | 0.168
208 | AGCCCCCA | -0.118
209 | ACGATGAA | 0.274
210 | AGATACAA | 0.135
211 | GAAAATTA | 0.206
212 | CGGCTAAG | 0.0459
213 | CACCATCG | -0.197
214 | AACAGTAT | 0.108
215 | GTCGAAAC | 0.128
216 | CTTTTCAA | 0.221
217 | AAAAAAAT | 0.337
218 | CATTAAAA | 0.27
219 | AAACAAAC | 0.263
